The structures appear in SMILES notation.

The assay is described as follows: blood-stage malaria parasite viability loss – strain 3D7, DAPI fluorescence, 100 nL, primary screen (AID 1184).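 Further: parasites grown inside human red blood cells in medium with human serum.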 Conditions: P. falciparum 3D7 growth, 3 d, higher = more signal.
With `N#Cc1ccc(C(O)C2C=CC3C(=O)N(c4ccccc4)C(=O)C3N2Nc2ccccc2)cc1` (stereo not given), the z-score is -0.605.
`Cc1ccc(S[C@]2(C(=O)NCCCN(C)C)CC(=O)N(C3CCCCC3)[C@@H]2c2ccc(CO)cc2)cc1` came in with a z-score of -1.54.
Take `CC(CO)N1C(=O)[C@@H]2[C@H]3C(=O)OCC=C[C@H]3OC23C=CCN(C(C)(C)C)C(=O)[C@@H]13` (stereo not given in full): the z-score stood at 0.293.
On to `N#Cc1ccc(NN2C(C(O)c3ccc(F)cc3)C=CC3C(=O)N(c4ccccc4)C(=O)C32)cc1` (stereo not given), for which the z-score was -0.573.
As for `COC(=O)c1c(CC[C@@H](CO)NC(=O)N2CCC[C@H]2Cn2cc(Cc3ccccc3)nn2)oc(C(C)=O)c1C(=O)OC`, the figure is -0.547.
For the compound `[N-]=[N+]=Nc1ccccc1[C@@H]1OC(c2ccc(OCCCO)cc2)=N[C@]1(Cc1ccccc1)C(=O)NCC(O)CO` (stereo not given in full), the z-score was -2.14.
For `COC(=O)[C@@]1(Cc2ccc(OC)cc2)[C@@H]2C(=CC(=O)[C@H]2CC(=O)C(=O)N(C)C)CN1C(=O)c1ccccc1`, the z-score was -1.73.
`CO[C@H]1O[C@H](CO)[C@@H](OC(=O)Nc2ccccc2-c2ccccc2)[C@H](OC(=O)Nc2ccc3c(c2)OCO3)[C@H]1OC(=O)Nc1ccc2c(c1)OCO2` showed a z-score of -1.6.
`CN1C(=O)C2C=CC(C(O)COCc3ccccc3)N(N(c3ccccc3)c3ccccc3)C2C1=O` (stereo not given) returned a z-score of -0.144.
Compound `CN1C(=O)C2C=CC(C(O)c3cccc(O)c3)N(Nc3ccccc3)C2C1=O` (stereo not given) came in with a z-score of 0.655.
The same measure for `COC(=O)[C@H](Cc1ccccc1)N1CC(/C=C/C2CC2)=C[C@H]1[C@H](O)Cc1ccccc1`: -1.65.
In turn, `CC=CC(O)C1C=CC2C(=O)N(c3ccccc3)C(=O)C2N1Nc1ccccc1F` (stereo not given) displayed a z-score of -0.48.
The same measure for `O=C(NCC(F)(F)F)[C@@H]1c2ccccc2C(=O)N(Cc2cc(F)cc(C(F)(F)F)c2)[C@H]1c1ccc(CO)cc1`: -1.25; for `O=C1O[C@@H](c2ccccc2)[C@@H](c2ccccc2)N2[C@@H](c3ccc(O)cc3)[C@]3(C(=O)Nc4ccc(C#CC5(O)CCCCCC5)cc43)[C@@H](C(=O)NC[C@H](O)c3ccccc3)[C@H]12`: -0.627; for `COCCCNC(=O)[C@@]1(Sc2ccc(C)cc2)CC(=O)N(C2CCCCC2)[C@@H]1c1ccc(CO)cc1`: -0.715.
With `C=C(/C(=C/C[C@H](OC(=O)c1ccncc1)c1ccc(CO)o1)c1cc(C(=O)OC)ccc1OC)C(C)C`, the z-score was -0.114.
As for `NC(N)=NCCCn1cc(CNC(=O)[C@@H](N)Cc2ccccc2)nn1`, the z-score came out at 0.139.
As for `COC(=O)[C@@]1(Cc2ccc(OC)cc2)[C@H]2c3cc(C(=O)N(C)C)n(Cc4ccc(Cl)c(C(F)(F)F)c4)c3C[C@H]2CN1C(=O)c1ccccc1`, the figure is -1.48.
In the case of `C=CC[C@@]1(C(=O)N2CCOCC2)N=C(c2ccc(OCCCO)cc2)O[C@@H]1c1ccccc1CN=[N+]=[N-]`, the z-score is -2.26.
Compound `C[N+](C)(C)CCCCCCNC(=O)[C@H]1C[C@H]2C(=O)NCC(=O)N2[C@H]1c1ccc(O)cc1` yielded a z-score of 0.089.
As for `C=C(/C(=C/C[C@H](OC(C)=O)c1ccccc1OCCO)c1cc(C(=O)OC)ccc1OC)C(C)C`, the z-score was -2.42.
Regarding `O=C(NCC(F)(F)F)[C@@H]1c2ccccc2C(=O)N(Cc2ccc(OC(F)(F)F)cc2)[C@H]1c1ccc(CO)cc1`, the z-score is -0.828.
`C=CCC(OC(C)=O)[C@@H]1[C@@H](N(Cc2ccc(-c3cccc(C(F)(F)F)c3)o2)C(=O)c2ccc(C)cc2)c2cc(OCCCO)ccc2N1C(=O)c1ccc2ccccc2c1` (stereo not given in full) yielded a z-score of -2.6.
`C[N+](C)(C)CCCC[C@@H]1NC(=O)[C@H]2C[C@@H](C(=O)NCCCCCCN)[C@@H](c3ccc(O)cc3)N2C1=O` returned a z-score of -0.104.
`CCCCCCc1nc(C2CC2)cc2c1[Si](C(C)C)(C(C)C)OC2`: the z-score was -1.47.
The compound `CCOC(=O)c1ccc(NC(=O)O[C@H]2[C@H](OC(=O)Nc3ccc4c(c3)OCO4)[C@@H](OC(=O)Nc3ccc4c(c3)OCO4)[C@@H](OC)O[C@@H]2CO)cc1` returned a z-score of -2.42.
Regarding `COC(=O)c1nc2oc1CC[C@@H](CO)NC(=O)N(C)Cc1cnnn1C[C@H](Cc1ccccc1)NC2=O`, the z-score came out at 1.06.
`NC(=O)N1C(=O)C2C(C1=O)C1C=C(CCCO)C2C(c2cccs2)N1Cc1cccc(OC(F)(F)F)c1` (stereo not given) registered a z-score of 0.379.
The same measure for `[N-]=[N+]=NCc1ccccc1C[C@@]1(C(=O)NCc2ccccc2)N=C(c2ccc(OCCCO)cc2)O[C@@H]1c1ccccc1N=[N+]=[N-]`: -2.37.
As for `CCCNC(=O)[C@@H]1c2ccccc2C(=O)N(C(C)C)[C@H]1c1ccc(CO)cc1`, the z-score was -0.473.
For `O=C1C=C(c2ccccc2)C(=O)c2ccc([C@H]3Oc4ccccc4S(=O)(=O)N4CCC[C@@H]34)cc21`, the z-score is -3.17.
With `O=C1O[C@@H](c2ccccc2)[C@@H](c2ccccc2)N2[C@@H](c3ccccc3OCCO)[C@]3(C(=O)Nc4ccc(C#CCCO)cc43)[C@@H](C(=O)N3CCCCCCC3)[C@H]12`, the z-score was -2.23.
For `CC(C)C(=C=CC[C@H](O)c1ccc(OCCO)cc1)C[C@H](O)c1ccccn1`, the z-score is -2.06.
`COc1cc2c(cc1OC)CN(C(=O)[C@@H]1[C@H]3C(=O)O[C@H](c4ccccc4)[C@H](c4ccccc4)N3[C@H](c3ccc(OCCO)cc3)[C@@]13C(=O)Nc1ccccc13)CC2`: the z-score is -1.77.
In turn, `COc1ccc([Si](C)(C)[C@H]2[C@H](CCn3cc([C@H](O)c4ccccc4)nn3)O[C@@]3(C(=O)N(Cc4ccc(N5C(=O)c6cccc7cccc5c67)cc4)c4ccccc43)[C@@H]2C)cc1` returned a z-score of -1.59.

The record behind these values is PubChem BioAssay.
